The list is not random: actives were taken first. Their share in the collection is about 7.5%.
HCV inhibitor – qHTS Assay for Inhibitors of Hepatitis C Virus (HCV) | Huh7.5.1 HCVcc-Cre infection, luciferase reporter, 44 h | Potency, µM (highest dose often 41.8 µM), for inactives: at the highest dose activity change, negative = inhibition, usual class: inhibitors | 3.4% of 340,000 active; note: potency is the fitted concentration of half-maximal effect
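Antiviral activity was scored by luciferase reporter output from cells infected with HCVcc-Cre (~0.5 moi) in presence of compound, 44 h infection period, cells seeded 1,000/well 4 h prior.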
VACV Venus inh – qHTS for Stage-Specific Inhibitors of Vaccinia Orthopoxvirus: Venus Reporter Primary qHTS. Vaccinia virus Venus reporter expression, fluorescence. Potency, µM (series often up to 36.5 µM), without a hit: at the highest dose activity change, negative = inhibition, usual class: inhibitors. 0.46% of 330,000 active; calls by dose curve; tested in A549 cells; note: potency is the fitted concentration of half-maximal effect; nearly all actives have a fitted effect of over 30% in size
HCMV inh – qHTS Assay for inhibitors of the human cytomegalovirus (HCMV) | HFF cells, HCMV-luciferase reporter, 72 h; stronger effect = lower value | activity change, negative = inhibition, % at 57.5 µM | 4.5% of 410,000 active | AID 1259415, 2018; in the data active = activity change below about -60%; inconclusive = no clear call, values can overlap the other calls; inactive = above about -39%
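Steps: HFFs plated, 16 h 37C; compounds added; HCMV-luciferase added to MOI 1 PFU/cell; 72 h 37C; OneGlo reagent, 5 min room temperature; luminescence read, normalized to controls.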
Giardia FBPA inh – qHTS Assay for Inhibitors of Fructose-1,6-bisphosphate Aldolase from Giardia Lamblia; AID 2451, 2010; A8B2U2; 0.71% of 290,000 active; purified Giardia FBPA; Potency, µM (highest dose often 59.6 µM), for the others: at the highest dose activity, negative = inhibition, usual class: inhibitors; note: potency is the fitted concentration of half-maximal effect; nearly all actives have a fitted effect of over 55% in size
Target sequence (A8B2U2 whole entry, looked up): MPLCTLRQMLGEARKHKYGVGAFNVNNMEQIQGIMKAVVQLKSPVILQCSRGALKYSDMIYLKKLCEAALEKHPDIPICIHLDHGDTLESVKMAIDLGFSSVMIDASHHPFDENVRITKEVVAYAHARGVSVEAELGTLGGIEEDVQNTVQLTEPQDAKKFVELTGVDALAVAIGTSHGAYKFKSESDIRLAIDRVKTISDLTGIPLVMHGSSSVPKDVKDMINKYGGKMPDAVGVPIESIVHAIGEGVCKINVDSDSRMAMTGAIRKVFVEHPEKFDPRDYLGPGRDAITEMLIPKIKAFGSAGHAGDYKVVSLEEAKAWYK
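Giardia FBPA (40 nM reagent) was preincubated 10 min at RT with compound (up to 57.5 uM final), then substrate plus GAPDH/TPI/NAD/arsenate coupling system with diaphorase/resazurin was added; resorufin fluorescence (525/598 nm) was read after 20 min.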
Vaccinia mCherry – qHTS for Stage-Specific Inhibitors of Vaccinia Orthopoxvirus: mCherry Reporter Primary qHTS. Vaccinia virus mCherry reporter infection, fluorescence. Potency, µM (highest dose often 36.5 µM), for inactives: at the top dose activity change, negative = inhibition, actives largely listed as inhibitors. 0.63% of 310,000 active. AID 720579, 2013; calls by dose curve; tested in A549 cells; note: potency is the fitted concentration of half-maximal effect; nearly all actives have a fitted effect of over 35% in size
FMDV inh – High Throughput Screening for Foot and Mouth Disease Virus Antivirals; FMDV antiviral cell-based qHTS; Potency, µM (top dose mostly 57.9 µM), for inactives: at the top dose activity change, negative = inhibition, actives largely listed as inhibitors; 1.2% of 410,000 active; calls by dose curve; tested in HEK293T cells; note: read-out not given here; potency is the fitted concentration of half-maximal effect; nearly all actives have a fitted effect of over 45% in size
* = called active by the depositor; i = inactive; ? = inconclusive; · = no result shown; + = active, no number; [ ] = remark or other dose. Unless noted, calls come from the whole dose curve; as a rule, active = well fitted curve in the direction sought with a large enough effect; inconclusive = small, poorly fitted or top-dose-only effect, or another doubt; inactive = no such curve, though single readings can be large; an effect the other way counts as inactive or inconclusive. % is set by controls: 0 for no effect and ±100 for the full control effect.

SMILES | HCV inhibitor | VACV Venus inh | HCMV inh | Giardia FBPA inh | Vaccinia mCherry | FMDV inh
Cc1ccc(NC(=O)c2ccc(Cl)c(S(=O)(=O)N3CCCC3)c2)nc1 | ? | -23% | ? | · | -27% | ?
CCOC(=O)c1sc(NC(=O)CNCc2cccnc2)c(C(=O)OCC)c1C | -17% | -2% | -62* | 0% | -1% | ?
CCN(CC(=O)Nc1c(C(=O)OC)[nH]c2ccc(C)cc12)c1ccc2c(c1)OCO2 | 8.9µM* | · | -5 | ? | · | -25%
CC[C@@H](O)C[C@H]1CCC[C@@]2(C[C@@H]3OC(=O)/C=C/[C@@](C)(O)[C@@H](O)[C@H](C)[C@@H](O)[C@H](OC4CCC(N(C)C)C(C)O4)[C@@H](O)[C@](C)(O)CCCCC/C=C/[C@@H]4CC(C)(C)O[C@@]4(O)C[C@H](O2)[C@H]3C)O1 (some centres undefined) | ? | -26% | -97* | · | -7% | ?
Fc1c(F)c(F)c(N/N=C/c2c[nH]c3ccccc23)c(F)c1F | ? | ? | -65* | -5% | ? | 7%
Cc1onc(-c2cccc(Cl)c2Cl)c1C(=O)O/N=C(\N)c1ccc([N+](=O)[O-])o1 | ? | ? | -28 | -6% | ? | ?
O=C(CNC(=O)c1sc2ccccc2c1Cl)NCc1cccc(C(F)(F)F)c1 | 6% | 16µM* | -5 | · | -26% | 9%
Cc1nc(N2CCN(Cc3ccccc3)CC2)nc2c1C(=O)CCC2 | ? | -15% | -97* | 3% | -28% | 25µM*
Cn1c(=O)c2c(ncn2CCOc2ccc(Br)cc2)n(C)c1=O | 10µM* | -12% | ? | 1% | -19% | ?
Nc1ncnc2c1ncn2[C@@H]1O[C@H](CNCc2ccc(-c3cc(C(F)(F)F)ccc3Cl)o2)[C@@H](O)[C@H]1O | 35µM* | -1% | -18 | · | -20% | -26%
CCOc1ccc(N2CC(C(=O)Nc3ccc4c(c3)OCCO4)CC2=O)cc1 (centres undefined) | 1% | -9% | -33 | · | 2% | ?
CN(C)C(CNC(=O)CCc1nc2sc3c(c2c(=O)[nH]1)CCCC3)c1ccccc1 (centres undefined) | ? | -17% | -13 | · | -17% | -22%
O=C(Nc1ccc(CN2CCOCC2)cc1)c1ccc(-c2ccc(Cl)cc2Cl)o1 | ? | ? | -65* | -12% | -9% | ?
CC(=O)c1ccc2c(c1)C1C(Cl)C(Sc3ccccc3[N+](=O)[O-])CC1C(C(=O)O)N2 (centres undefined) | 35µM* | -3% | -17 | -3% | 6% | -23%
Cc1ccc(C)c(NC(=O)CSc2nc3nc(-c4cccs4)cc(C(F)(F)F)c3c(=O)[nH]2)c1 | ? | -16% | -12 | 17% | -24% | ?
COc1ccc(NS(=O)(=O)c2ccc3nc(COc4cccc5ccccc45)[nH]c3c2)cc1 | ? | ? | -79* | -5% | -26% | -20%
COc1cccc(CNc2nc3cc(-c4cccc(OC)c4)sc3c(=O)n2C)c1 | · | -29% | 18 | · | -3% | -21%
CCCN(C(=O)CCc1nc(-c2ccc(C)cc2)no1)c1ccc(OCC)cc1 | · | -9% | 2 | · | -11% | -18%
N#C/C(=C\c1cccc2ccccc12)c1nn(-c2ccccc2)c(N)c1C#N | -29% | -16% | · | · | -24% | ·
COc1cc2c(cc1NC(=O)c1ccc(C)c([N+](=O)[O-])c1)oc1ccccc12 | ? | -2% | 87 | 5% | -3% | -15%
Cc1cc(C)c2sc(N(CCN(C)C)C(=O)c3c(F)cccc3F)nc2c1 | -5% | 6% | 0 | -13% | ? | ?
O=C(CN1C(=O)C2CCCCN2c2ccc(C(=O)N3CCCC3)cc21)NCc1ccccc1F (centres undefined) | · | -4% | -15 | · | -8% | 21%
CCc1cccc2c(C(=O)C(NC(C)CC)c3ccccc3)c[nH]c12 (centres undefined) | 11µM* | -4% | -22 | 9% | ? | -16%
CCC1(CC)NC(=O)N(CC(=O)OCC(=O)Nc2sccc2C#N)C1=O | 4% | 0% | -4 | 1% | -1% | 8%
Cc1cc(Br)c(OCc2ccc(C(=O)N/N=C/c3ccc[nH]3)cc2)c(Br)c1 | -4% | · | + | · | · | ?
SMILES | HCV inhibitor | VACV Venus inh | HCMV inh | Giardia FBPA inh | Vaccinia mCherry | FMDV inh
Cc1ccccc1S(=O)(=O)NC(=O)C1(C)CCN1C(=O)C1CCCCC1 (centres undefined) | · | -3% | 38 | · | -7% | -19%
C=CCN1C[C@H](COC(=O)CSc2ccccc2)Oc2cccc(F)c2S1(=O)=O | · | · | 1 | · | · | ·
Cc1ccc(-c2nnc(Nc3ccc(O)cc3)c3ccccc23)cc1S(=O)(=O)N1CCOCC1 | · | ? | -88* | · | -21% | ?
CCOC(=O)C1=NN(c2ccc(C)cc2)C2(S1)SC(C(C)=O)=C(C)N2c1ccccc1 (centres undefined) | 14µM* | · | -30 | -14% | · | -24%
COc1ccccc1CN1CCC2(CC1)c1ccccc1[C@@H](NC(=O)c1ccco1)[C@@H]2OC | · | -29% | · | · | i | -3%
c1ccc(CCNc2ncnc3nc[nH]c23)cc1 | ? | -26% | ? | -7% | i | -19%
Cc1cc(N2CCN(C(C(=O)NC3CCCC3)c3ccc(-c4ccccc4)cc3)CC2)c2ccccc2n1 (centres undefined) | · | -10% | -31 | · | 7% | 0%
O=C(NCc1ccccc1)C(=O)Nc1cccc(C(=O)O)c1 | 13% | 0%[7.34 µM] | 42 | 1% | i[7.34 µM] | 11µM*
CC(C)(C)C1CCc2c(sc(NC(=O)c3noc4c3CCCC4)c2C#N)C1 (centres undefined) | · | -25% | 17 | · | -20% | 9%
CCCCN(C(=O)c1ccc(Cl)cc1)C1CC2CCC(C1)N2C (centres undefined) | 11µM* | -19% | -7 | -5% | -17% | -2%
CCOc1cc(CNc2ccc(O)cc2)ccc1OCc1ccc(Cl)cc1Cl | -4% | -1% | · | 16µM* | i | ?
COc1cccc(-n2nc(C#N)c(Cl)cc2=O)c1 | ? | 18µM* | -96* | 3% | ? | 11µM*
O=C(Nc1cnn(Cc2ccc(Cl)c(Cl)c2)c1)C12CC3CC(CC(C3)C1)C2 | ? | ? | 68 | -18% | 18µM* | 0%
CC(=O)c1ccc(N2CCN(CC(O)COC(c3ccccc3)c3ccccc3C)CC2)cc1 (centres undefined) | 11µM* | -13% | 30 | ? | ? | 2%
COc1cc(OC)c(NC(=O)c2c(C)oc3ncn(C)c(=O)c23)cc1Cl | · | -3% | -19 | · | -3% | -4%
CC1(c2ccc(Cl)cc2Cl)NC(=O)N(CC(=O)NC2CCCCC2)C1=O (centres undefined) | ? | -12% | -1 | · | -6% | -18%
Cc1ccc(S(=O)(=O)N2CCCCC2)cc1NC(=O)c1cnccn1 | -10% | -1% | 8 | · | -13% | -7%
CCOc1ccc(NC(=O)Nc2cccc(C(=O)O)c2)cc1 | -22% | -18% | 22 | 1% | -15% | 1.6µM*
CCN(CC)c1ccc(C(=C2C=CC(=[N+](CC)CC)C=C2)c2ccc(N(CC)CC)cc2)cc1 | 1.8µM* | · | -105* | · | · | 8.9µM*

Screening results as filed in PubChem.
